Screening data (PubChem)
Most compounds without a hit are left out; they make up all but 4.7% or so of the library.
tim10-1 inh: inhibits growth of tim10-1 mutant yeast. inhibition, % at 20 µM. AID 463190. actives 2.2% (n = 330,000). S. cerevisiae tim10-1 ts strain growth, BacTiter-Glo, 24 h;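 active = inhibition of at least 40%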;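 also: mutant grown at 25 °C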
TIM10 inh: inhibits growth of TIM10 yeast strain | actives 1.4% (n = 330,000) | inhibition, % at 10 µM | S. cerevisiae TIM10 strain growth, BacTiter-Glo luminescence, 24 h;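 active = inhibition of 40% or more at the single tested concentration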;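 also: wild-type TIM10 isogenic control strain grown at permissive 25 °C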
EBI2 antag: antagonists of human EBI2 receptor; P32249; EBI2 beta-arrestin recruitment, luminescence, 7a,25-OHC stimulated; inhibition, % at 5 µM; actives 0.81% (n = 360,000); AID 651636; in the data active = inhibition above about 38%;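 also: enzyme fragment complementation signal reports receptor beta-arrestin coupling in cells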
Target sequence (P32249 whole entry, looked up, the tested form may be a part): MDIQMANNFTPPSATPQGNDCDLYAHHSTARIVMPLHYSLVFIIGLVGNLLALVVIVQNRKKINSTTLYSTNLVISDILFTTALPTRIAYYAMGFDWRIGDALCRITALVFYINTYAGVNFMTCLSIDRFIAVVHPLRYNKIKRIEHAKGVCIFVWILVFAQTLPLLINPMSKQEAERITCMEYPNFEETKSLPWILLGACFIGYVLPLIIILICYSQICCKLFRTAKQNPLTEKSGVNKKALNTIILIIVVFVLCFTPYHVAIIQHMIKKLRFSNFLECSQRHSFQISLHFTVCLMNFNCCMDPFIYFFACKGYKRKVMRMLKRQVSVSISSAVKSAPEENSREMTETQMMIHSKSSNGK
tim23-1 inh: inhibits growth of tim23-1 mutant yeast | S. cerevisiae tim23-1 growth, BacTiter-Glo luminescence, 24 h | inhibition, % at 20 µM | actives 1.3% (n = 330,000) | AID 463212;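 active = growth inhibition of the mutant yeast at or above 50%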;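 also: temperature-sensitive mutant grown at 25 °C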
PfHsp90 set2: reduces growth (ATP signal) of yeast expressing P. falciparum Hsp90; actives 0.32% (n = 310,000); S. cerevisiae expressing PfHsp90, BacTiter-Glo ATP, 48 h; yeast lacking PDR1 and PDR3 efflux regulators; inhibition, % at 9.4 µM;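 active = every replicate shows inhibition above about 80%, whatever the replicate mean, limit read from the data; inconclusive = mean inhibition reaches the set limit but some replicate falls short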
SKKanGAS inh: SKKanGAS growth inhibition | S. pyogenes SKKanGAS, kanamycin growth, BacTiter-Glo, 6 h | inhibition, % at 7.5 µM | AID 1662 | actives 1.3% (n = 300,000);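 active = mean replicate score, as percent of positive control median, at least 50; inconclusive = mean below 50 but one replicate at or above 50; inactive = mean and every replicate below 50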;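 also: strain carries kanamycin resistance gene driven by streptokinase promoter and grows in 40 µg/ml kanamycin; loss of luminescence reflects streptokinase promoter inhibition or plain growth inhibition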
tim10-1 conf: confirmation of tim10-1 mutant yeast growth inhibitors | actives 56% (n = 7,400) | S. cerevisiae tim10-1 ts strain growth, BacTiter-Glo, 24 h | inhibition, % at 20 µM | shares compounds with tim10-1 inh | AID 463213;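 active = inhibition of yeast growth at or above a set limit in either of two repeat tests at 20 µM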;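 also: tim10-1 mutant grown at permissive 25 °C to find synthetic lethal compounds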
TIM10 conf: confirmation of TIM10 yeast growth inhibitors; actives 63% (n = 4,600); AID 463215; inhibition, % at 10 µM; S. cerevisiae tim10 strain growth, BacTiter-Glo luminescence, 24 h; shares compounds with TIM10 inh;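 active = inhibition of yeast growth at or above a set limit in either of two replicates at 10 µM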; also: this counterscreen used the strain with wild-type TIM10
Hits are given with their value; - = inactive; ? = inconclusive; . = not tested or not shown.

SMILES | tim10-1 inh | TIM10 inh | EBI2 antag | tim23-1 inh | PfHsp90 set2 | SKKanGAS inh | tim10-1 conf | TIM10 conf
COc1ccc(NCc2nnc(SCc3ccc(Cl)cc3)n2-c2ccccc2)cc1 | 52 | 54 | - | - | - | - | 39 | -
O=C(c1ccc2c3n(nc2c1)-c1ccccc1CO3)N1CCOCC1 | 48 | 41 | - | - | - | - | 51 | 31
CCN(CC)S(=O)(=O)c1ccc(N2CCc3ccccc3C2)nc1 | 43 | 50 | - | - | - | - | 32 | 41
COc1ccc(OC)c2c1C(=O)C(Cl)=C(Cl)C2=O | 91 | 96 | - | - | 110 | - | 94 | 99
CC(C)N1CCC(=O)NC1=O | . | . | - | . | - | . | . | .
COc1cc(C(=O)/C=C/c2cccnc2)c([N+](=O)[O-])cc1OC | 42 | 41 | - | - | - | - | 39 | 33
COc1ccc(N(C)S(=O)(=O)c2cccc(C(=O)OCC(=O)Nc3cc(C)ccc3OC)c2)cc1 | . | . | - | . | . | . | . | .
O=c1[nH][nH]c(-c2ccccc2)c1C=Nc1ccc(OC(F)(F)F)cc1 | 42 | 41 | - | - | . | - | 37 | 37
COc1ccc(C2=Nn3c(C)nnc3SC2)cc1 | - | - | - | - | - | - | . | .
Cn1c(Cl)cnc1C1CC(=O)c2cc(Cl)ccc2O1 (centres undefined) | 66 | 72 | - | - | - | - | 58 | -
O=C(c1ccco1)N1CCN(c2ncnc3scc(-c4ccccc4)c23)CC1 | 47 | 44 | - | - | - | - | 42 | -
CC(=O)c1cccc(N2C(=O)CC(N3CCN(S(=O)(=O)c4ccc(Cl)cc4)CC3)C2=O)c1 (centres undefined) | - | - | - | - | - | . | . | .
CC(C)(C)c1ccc(C(=O)N2[C@H](COCc3ccccc3)C=CS2(=O)=O)cc1 | . | . | - | . | . | . | . | .
O=C(Nc1ccc(Cl)c([N+](=O)[O-])c1)ONC1=NCCCCC1 | 78 | 54 | - | - | - | - | 77 | 46
Cc1cccc(Oc2ncnc(N)c2[N+](=O)[O-])c1C | - | - | - | - | - | - | . | .
CN1CCN(Cn2cc(/C=C/C(=O)c3ccccc3)c3ccccc32)CC1 | 62 | 67 | - | - | - | - | - | 65
COc1ccc2c(c1)[nH]c1c(N3CCN(Cc4ccc5c(c4)OCO5)CC3)ncnc12 | 47 | 47 | - | - | - | - | 42 | -
Cc1cc(C)n2c(NC3CCCCC3)c(CC(C)C)nc2n1 | . | . | - | . | . | . | . | .
COc1ccc(/C=C2\CCc3ccccc3C2=O)cc1Cn1nc(C)cc1C | 45 | 49 | - | - | - | - | 37 | 40
Cn1c(=O)n(Cc2ccccc2)c(=O)c2c1nc1n2CCCN1CCc1ccccc1 | 43 | 47 | - | - | - | - | 41 | 34
O=[N+]([O-])c1cccnc1N1CCC(c2cc(-c3ccc(Cl)cc3)n[nH]2)CC1 | 43 | 49 | - | - | - | 73 | 37 | 46
CCN(C(=O)COC(=O)CNC(=O)c1ccc(C)cc1)c1c(N)n(Cc2ccccc2)c(=O)[nH]c1=O | - | - | - | - | - | . | . | .
COc1ccc(CCNC(=O)COC(=O)/C=C/c2ccc(OC)cc2OC)cc1 | - | - | - | - | - | . | . | .
CCc1n[nH]c(=S)n1/N=C/c1ccc(N(CC)CC)cc1 | 42 | 45 | - | - | - | - | - | -
NC(=O)c1ccsc1NC(=O)c1ccc2c(c1)CCCC2 | 46 | 56 | - | - | - | - | - | 37
SMILES | tim10-1 inh | TIM10 inh | EBI2 antag | tim23-1 inh | PfHsp90 set2 | SKKanGAS inh | tim10-1 conf | TIM10 conf
COc1ccc(Nc2nc(N)nc(CN3CCOCC3)n2)cc1 | - | - | - | - | - | - | . | .
Cc1ccc2nc(-c3cccnc3)cc(C(=O)Nc3ccc(F)cc3C)c2c1 | - | - | - | - | . | - | . | .
CCC(=O)c1ccc(N2CCN(C(=O)c3ccc(F)cc3)CC2)c(F)c1 | - | - | - | - | - | - | . | .
CCOc1ccc(C(C)NC(=O)c2ccc3c(c2)NC(=O)C(C)S3)cc1OCC (centres undefined) | - | - | - | - | . | . | . | .
CCCc1ccc(OC(=O)c2ccc(O)cc2Cl)cc1 | 51 | 41 | - | - | - | 81 | 38 | 45
C(=N\Nc1nc(-c2ccccc2)cs1)/c1ccco1 | - | - | - | - | - | - | . | .
Cc1ccc(C(C)NC(=S)NCc2ccc(F)cc2)cc1C (centres undefined) | - | - | - | - | - | - | . | .
Cc1cc2ncn(-c3ncnc4sc5c(c34)CCC(C)C5)c2cc1C (centres undefined) | 50 | 52 | - | - | - | - | 45 | 45
Cc1cc2ncn(-c3ncnc4scc(-c5ccccc5)c34)c2cc1C | 50 | 41 | - | - | - | - | 45 | 37
O=C(Nc1ccc(F)cc1)c1cccc2c1C(=O)N(Cc1ccccn1)C2 | 68 | 44 | - | - | - | . | 65 | -
COC(C/C=C\C(=O)[C@H](C)OCc1ccccc1)OC | 44 | 42 | - | - | - | - | 42 | -
CCCCN(CC)CCCNC(=O)c1cc2cc3ccc(OC)cc3nc2o1 | 43 | 66 | - | - | - | - | 44 | -
COc1ccccc1N=c1oc2cc(O)ccc2cc1C(N)=O | 47 | 40 | - | - | 97 | 70 | 48 | 33
CCOC(=O)c1c(N2C(=O)CC(Sc3ccccc3C(=O)O)C2=O)sc2c1CCCC2 (centres undefined) | 54 | 43 | - | - | - | - | 44 | 40
COc1ccccc1NC(=S)N(Cc1cccnc1)Cc1ccccc1Cl | - | - | - | - | - | - | . | .
Cc1ccccc1NC(=O)CSc1nnc(-c2ccccc2)n1-c1ccccc1 | - | - | - | - | - | - | . | .
O=C(CCCN1C(=O)C2CC=CCC2C1=O)Nc1ccccc1F (centres undefined) | - | - | - | - | - | - | . | .
Cc1cccc(NC(=S)N=Nc2c(O)n(CN3CCOCC3)c3ccccc23)c1C | 59 | 59 | - | - | - | . | 36 | 41
COc1ccccc1/C=C/CN1CCCC(CCC(=O)NCc2ccccc2F)C1 (centres undefined) | 52 | 43 | - | - | - | - | 36 | -
CC(C)c1ccccc1NC(=S)NC(C)c1ccccc1 (centres undefined) | 42 | 42 | - | - | - | - | - | -
Cc1ccccc1CNc1nnnn1C | - | - | - | - | . | - | . | .
CC1=NN(c2ccc(C)cc2)C(=O)/C1=C/c1ccc(-c2cc([N+](=O)[O-])ccc2O)o1 | - | - | - | - | - | - | . | .
CC(C)OC(=O)CN1C(=O)S/C(=C/c2ccc(N3CCCCC3)o2)C1=O | 46 | 46 | - | - | ? | - | 72 | 83
